The values below come from the supplement of paper PMC6555819.

The experiment relates to VDR:RXRa (NR concentration 270 nM, RXRa partner concentration 90 nM). The experiment can be described thus: PBM binding z-score (relative to random genomic background probes); higher = stronger binding; sequences stand for … in GC…GCGATTGACAGCGTAGAATGAAGG
The method, then:
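Protein-binding microarray (Agilent 4x180K custom design, double-stranded 60-nt probes: 5' GC cap, 34-nt variable region, 24-nt constant primer region; full probe sequence given). Purified or IVT nuclear receptor:RXRα heterodimers (3:1 NR:RXRα, mostly 270:90 nM) or homodimers were incubated for 1 h in PBS with 2% milk and no ligand, then detected with Alexa488 antibodies. Fluorescence from o1-orientation probes (~5 replicates averaged) was converted to z-scores against 500 random hg19 background probes. Variable regions are seed direct-repeat (DR0–DR5) sites, all their single-nucleotide variants and half-site ablations.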
TCTAGTTGGTCACGGAGGTCACTCACGACGGGTA showed a PBM binding z-score of 5.6.

In the case of ACAGACAGGTGAAGAAGGTAACTCAGGCTATCAT, the PBM binding z-score worked out at 0.439.

As to AATACAGGGTCAATAGGCCAGAGTAGGTACGAAT, the PBM binding z-score was determined as 3.64.

Consider TCGAGTAGGTTAGGTGCATTCAGAATGGCGTCGA, for which the PBM binding z-score came out at 0.44.

As to TCTTGTAGATCAATACAGGTTAAGAAAGTGCGCT, the PBM binding z-score was 1.26.

CCTACTGGGCCACGAAAGGTCACTGATTCAGTGA: the PBM binding z-score was determined as 3.77.

For CTCGACAGGTCGGTTGAGGTGAGTATACGGATAA, the PBM binding z-score was found to be 0.149.

With CAAACTAGGTCACCAGAAGGTCAAAGTCCGCATG, the PBM binding z-score was found to be 5.66.

The sequence AGTCAAAGTTCAGGACGAGGTAACGTATAGCACG showed a PBM binding z-score of 3.14.

GCAACTGGGGCAAAGCAGGTTACCATAAGGTTGG: the PBM binding z-score was 0.361.

With GCGACTGGGGCAAAGAAGGTTACCATAAGGTTGG, the PBM binding z-score amounted to 0.733.

Take CACACTAGGTCACCGGAAGGTCAAAGTCCGCATG: the PBM binding z-score worked out at 5.97.

For the sequence ACTTACGTGTCAACGAGGTTATAGCACGCGTATA, the PBM binding z-score was found to be 5.46.

Take CATACTAGGTCACGAAAGGTCAAAGTCGAATGAC: the PBM binding z-score came to 6.92.

ATCTCTAGGTAAGACTCTGTTCAGTGAAGAACGC showed a PBM binding z-score of 0.234.

In turn, TTACCAAGGTGAGCTGAGGTCGTTGGTCCAACTC came in with a PBM binding z-score of 3.79.

TAGCTTAGGTCAGATCGGGCCAGTATACGCTATA came in with a PBM binding z-score of 0.872.

Consider ATCTCTAGGTTAAGTTCAGTGAAAGATCGATAGA, for which the PBM binding z-score came out at 2.37.

For TCTTGTAGATAAAGCAGGTTAAGAAAGCCTGAGT, the PBM binding z-score was found to be 0.751.

In the case of TCTACTAGTTGATTAGGGCAACCGAAACAGCGGA, the PBM binding z-score was found to be 0.208.

In turn, CCGACTGGGGCAGAAAGGTTACCAAACCATCCGG came in with a PBM binding z-score of 0.877.

CCTACTGGGCCATAAAGGTCATTGATGCCGATAA yielded a PBM binding z-score of 4.93.

For the sequence CCTACTGGGCCAAAAAGGTCATTCATGCCGATAA, the PBM binding z-score turned out to be 4.88.

In turn, CTCGAAAGGTCGGTTGAGGCGAGTATACGGATAA returned a PBM binding z-score of 0.809.

On to AGAACGAGGGCACGCCGAGTTGATAGCAGAGTAG, for which the PBM binding z-score was determined as 2.27.

Regarding CTCGAAAGGGCGGTTGAGGTGAGTATACGGATAA, the PBM binding z-score was -0.045.

Take GTACCAAGGTAAATAGGTCGTTGATGAGTAGGCG: the PBM binding z-score came out at 0.336.

In the case of CTTACTGGGCCAAGGTCATTGATCAGTCAAAGCA, the PBM binding z-score worked out at 3.44.

TCATATAGCTAATACAGGTGAAAGTCGGCATCTA came in with a PBM binding z-score of 0.529.

On to TTATATAGGTAAATGCTAGGTGAAAGTCCGATCT, for which the PBM binding z-score is 0.639.

AGAATGCGGTTAAGATCAGGGAAACAGAATACAT gave a PBM binding z-score of -0.269.

For TCTTGTAGATCAAAGGTGAAGAAAGCCGAAGCCT, the PBM binding z-score came to 0.74.

In the case of CAAACTAGGTCACCGGAAGGTCAAAGCCCGCATG, the PBM binding z-score was found to be 5.79.

GATACATGGTCAGCTAGAGGCCAGAGTATGGAAA displayed a PBM binding z-score of -0.32.

CAGCCTAGGTCAGGGCCAGTAGAGGAGGAACGTT displayed a PBM binding z-score of -0.0759.

Consider CGTCAAAGTTCAAGGAAACGTAACAGAAAGCAGC, for which the PBM binding z-score turned out to be 3.29.

In turn, TCTCGGAGGACACGAAGGTCAGAGCGTTCCAGAG came in with a PBM binding z-score of 2.42.

With ACAGACAGGTGATGGAGGTAACTCAGGCTATCAT, the PBM binding z-score was 0.681.

In turn, ATATGTAGGTTATCGGGTCATTCTGTTTGCGCAT came in with a PBM binding z-score of 3.82.

In the case of TATACAGGGTTAAAGGCCAGAGTACGAATGTCGA, the PBM binding z-score is 2.09.
